Pf growth 96h – P. falciparum growth inhibition at 96 hours; P. falciparum luciferase reporter growth, 96 h; Potency, µM (series often up to 28.7 µM), for the others: at the highest dose activity change, negative = inhibition, hits mostly inhibitors; 320,000 compounds, 6.9% hits; further: potency means the concentration at half of the fitted maximal effect; on the % scale 0 is the no-effect control and ±100 the full control effect
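Infected RBCs, 2% Hct / 0.05% parasitemia final; luciferase-reporter P. falciparum; cpd 96 h, 37 C, 5% CO2; luciferase detection reagent; luminescence.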
Sm TGR block – blocks Schistosoma mansoni thioredoxin glutathione reductase; 360,000 compounds, 3% hits; Q962Y6; Potency, µM (top dose mostly 114 µM), for inactives: top-dose activity change, negative = inhibition, actives largely listed as inhibitors; purified TGR, DTNB reduction, TNB absorbance 405 nm; further: potency means the concentration at half of the fitted maximal effect; on the % scale 0 is the no-effect control and ±100 the full control effect; nearly all actives have a fitted effect of over 60% in size
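First, TGR (20 nM dispensed) and NADPH were mixed with compound. Second, a 15 min room-temperature incubation followed. Third, further NADPH and then DTNB were added to start the reaction. Finally, TNB absorbance was monitored kinetically.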
HCMV antiviral – blocks human cytomegalovirus replication; 410,000 compounds, 4.5% hits; AID 1259415; activity change, negative = inhibition, % at 57.5 µM; HFF cells, HCMV-luciferase reporter, 72 h; active compounds read low; in the data active means activity change below about -60%; inconclusive means no clear call, values can overlap the other calls; inactive means above about -39%; further: on the % scale 0 is the no-effect control and ±100 the full control effect
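Two-dose cell screen: HFF monolayers treated with compounds and infected with luciferase-expressing HCMV at 1 PFU/cell, 72 h at 37C, then lysed for luciferase measurement.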
Pf growth 48h – P. falciparum growth inhibition at 48 hours (one generation); P. falciparum luciferase growth in erythrocytes, 48 h; Potency, µM (series often up to 28.7 µM), without a hit: at the highest dose activity change, negative = inhibition, most hits filed as inhibitors; 310,000 compounds, 5.9% hits; further: potency means the concentration at half of the fitted maximal effect; on the % scale 0 is the no-effect control and ±100 the full control effect
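Luciferase-expressing parasites in RBCs, 2% Hct / 0.1% parasitemia final; RPMI 1640 + 0.5% Albumax; 37 C, 5% CO2, one generation; luminescence read-out, lower signal = inhibition.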
SARS PLP yeast – inhibitors of SARS-CoV papain-like protease in yeast. S. cerevisiae expressing SARS-CoV PLpro, growth rescue. Potency, µM (titrated, usually from 32.9 µM), for the others: at the top dose activity, positive = growth rescue, actives largely listed as activators. 330,000 compounds, 0.19% hits. AID 485353; calls by dose curve; further: potency means the concentration at half of the fitted maximal effect; 0% is about no effect; nearly all actives have a fitted effect of over 55% in size
HCV inh – HCV inhibition; AID 651820; 340,000 compounds, 3.4% hits; Potency, µM (top dose mostly 41.8 µM), inactives show at the top dose activity change, negative = inhibition, usual class: inhibitors; Huh7.5.1 HCVcc-Cre infection, luciferase reporter, 44 h; further: potency means the concentration at half of the fitted maximal effect; on the % scale 0 is the no-effect control and ±100 the full control effect
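Reporter virus HCVcc-Cre (~0.5 moi) infects cells exposed to compound; seeding density 1,000 cells/well with 4 h settling beforehand. Luminescence, 15 sec read, taken 44 h post-infection following a 15 min RT substrate incubation.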
* = called active by the depositor. An excerpt weighted towards active compounds, which were near 15% of everything screened. Unless noted, the call rests on the fitted dose curve; in most records, active means well fitted curve in the direction sought with a large enough effect; inconclusive means small, poorly fitted or top-dose-only effect, or another doubt; inactive means no such curve, though single readings can be large; an effect the other way counts as inactive or inconclusive.

`CC(C)NC(=O)c1onc(CSc2ccc(Cl)cc2)c1C(=O)O` gave Pf growth 96h 84%, Sm TGR block -1%, HCMV antiviral 1, Pf growth 48h 8%, SARS PLP yeast -2% and HCV inh 31%.
COc1ccc(-c2csc(NC(=O)c3ccoc3C)n2)cc1 was read as Pf growth 96h 18%, Sm TGR block 3%, HCMV antiviral inconclusive, Pf growth 48h 56%, SARS PLP yeast -1% and HCV inh 11µM*.
`COc1ccc(S(=O)(=O)N2CCCC2C(=O)Nc2ccc(C)cc2)cc1` (configuration not stated) gave Pf growth 96h 62%, Sm TGR block -26%, HCMV antiviral 26, Pf growth 48h -26%, SARS PLP yeast 0% and HCV inh -24%.
`COc1ccc(CN2CCN(CC(O)Cn3c4ccccc4c4ccccc43)CC2)cc1` (configuration not stated) gave Pf growth 96h inconclusive, Sm TGR block 9%, HCMV antiviral -11, Pf growth 48h 3.3µM*, SARS PLP yeast -27% and HCV inh 11µM*.
For CCOc1ccc(C(=O)C(C)OC(=O)CN2C(=O)NC(C)(C)C2=O)cc1 (configuration not stated) the results were Pf growth 96h 6%, Sm TGR block -2%, HCMV antiviral -4, Pf growth 48h inconclusive, SARS PLP yeast 0% and HCV inh -16%.
O=C(NCc1cccnc1)Nc1ccccc1C(F)(F)F was read as Pf growth 96h inconclusive, Sm TGR block -28%, HCMV antiviral 41, Pf growth 48h -5%, SARS PLP yeast 0% and HCV inh 14%.
`CC(=O)c1ccc(-c2ccc(C(=O)N(C)Cc3nc4ccccc4c(=O)[nH]3)o2)cc1` gave Pf growth 96h inconclusive, Sm TGR block inconclusive, HCMV antiviral -30, Pf growth 48h inconclusive, SARS PLP yeast 1% and HCV inh 7.1µM*.
`Cc1ccc(SCCNC(=S)Nc2cc(C)ccc2C)cc1` gave Pf growth 96h 8.3µM*, Sm TGR block 0%, HCMV antiviral -29, SARS PLP yeast -19% and HCV inh -24%.
Screening O=C(NCc1cccs1)C1CCN(c2ccc(S(=O)(=O)N3CCOCC3)cc2Cl)CC1 returned Pf growth 96h inconclusive, Sm TGR block 0%, HCMV antiviral -86*, Pf growth 48h 4.7µM*, SARS PLP yeast 11% and HCV inh 11%.
Screening O=[N+]([O-])c1cc(S(=O)(=O)O)cc([N+](=O)[O-])c1NN(c1ccccc1)c1ccccc1 returned Pf growth 96h -9%, Sm TGR block 8%, HCMV antiviral -15, Pf growth 48h -5%, SARS PLP yeast 6% and HCV inh 7%.
OC[C@@H]1CN(Cc2cccc(C(F)(F)F)c2)C[C@H](n2cnc3c(NC4CC4)ncnc32)O1 was read as HCMV antiviral -8.
CC(C)c1ccc(NC(=O)Cn2cc(S(=O)(=O)Cc3ccccc3Cl)c3ccccc32)cc1 was read as Sm TGR block 1% and HCMV antiviral 0.
For CC(=O)c1ccc(NC(=S)Nc2cccc3cnccc23)cc1 the results were Pf growth 96h 2.6µM*, Sm TGR block 20µM*, HCMV antiviral -22, Pf growth 48h 1.9µM*, SARS PLP yeast -5% and HCV inh 13%.
`COc1ccc(CNc2ncc(-c3ccc(Cl)cc3)n2C)c(OC)c1OC` gave Pf growth 96h 2.9µM*, Sm TGR block 5%, HCMV antiviral 6, Pf growth 48h -26%, SARS PLP yeast -1% and HCV inh -16%.
CCn1nnc2cc(C(=O)Nc3cc(Cl)ccc3C)ccc21 was read as Pf growth 96h -12%, Sm TGR block -15%, HCMV antiviral inconclusive, Pf growth 48h -6%, SARS PLP yeast 2% and HCV inh -19%.
`CCOc1ccc(-c2cccc(NC(=O)c3cccs3)c2)nn1` gave Pf growth 96h 3.7µM*, Sm TGR block -2%, HCMV antiviral 0, Pf growth 48h 5.2µM*, SARS PLP yeast -7% and HCV inh inconclusive.
`Cc1ccc(NC(=O)CSc2nc(=O)n(CCCN3CCOCC3)c3c2CCCC3)cc1` gave Pf growth 96h -24%, Sm TGR block 2%, HCMV antiviral -19, Pf growth 48h 13µM*, SARS PLP yeast -2% and HCV inh -16%.
Screening COc1cc(CN2CCCC(C(=O)c3ccc4c5c(cccc35)CC4)C2)cc(OC)c1O (configuration not stated) returned Pf growth 96h 12%, Sm TGR block 14µM*, HCMV antiviral 10, Pf growth 48h -27%, SARS PLP yeast 0% and HCV inh inconclusive.
Screening COc1ccc(NS(=O)(=O)c2ccc(O)c(NC(=O)c3ccc(S(=O)(=O)N4CCCCCC4)cc3)c2)cc1 returned Pf growth 96h 8%, Sm TGR block 13%, HCMV antiviral 16, Pf growth 48h 23%, SARS PLP yeast 15% and HCV inh 12%.
O=C(NC1CCCCC1)c1cccnc1Sc1ccccc1 was read as Pf growth 96h 28%, Sm TGR block -6%, HCMV antiviral 15, Pf growth 48h 17%, SARS PLP yeast 13% and HCV inh 10%.
For Cc1sc2nc(CN3CCCC3)nc(N3CCN(C(=O)c4ccco4)CC3)c2c1C the results were Pf growth 96h 3.7µM*, Sm TGR block -35%, HCMV antiviral -10, Pf growth 48h inconclusive, SARS PLP yeast 0% and HCV inh inconclusive.
O=C(NCCc1ccccc1)C1(c2cccs2)CCOCC1 was read as Sm TGR block 2% and HCMV antiviral 12.
O=C(NCC1CCCO1)C(c1cccs1)N(Cc1ccccc1)C(=O)c1ccc(-c2ccccc2)[nH]1 (configuration not stated) was read as Pf growth 96h inactive, Sm TGR block -6%, HCMV antiviral -35, Pf growth 48h inconclusive, SARS PLP yeast 9% and HCV inh 11%.
`O=C(Cc1cccc(C(F)(F)F)c1)OCN1C(=O)c2ccccc2C1=O` gave Pf growth 96h 31%, Sm TGR block 4%, HCMV antiviral -15, Pf growth 48h 27%, SARS PLP yeast -4% and HCV inh -2%.

Assay outcomes (PubChem)
